From paper PMC7862700, “An all-to-all approach to the identification of sequence-specific readers for epigenetic DNA modifications on cytosine” come the findings set out here.

Common to all, as to test: DAPPL (digital affinity profiling via proximity ligation, sequencing); 10 mM Tris-HCl pH 7.5, 50 mM NaCl, 1 mM DTT, 4% glycerol, room temperature, 30 min; GST-TFs on glutathione beads, 16-mer random dsDNA library, 0.1% formaldehyde crosslink after washing; high values mean tight binding
Assay [1] has as its target T1, FLI1 (Homo sapiens, UniProt Q01543 1-452).
T1 sequence: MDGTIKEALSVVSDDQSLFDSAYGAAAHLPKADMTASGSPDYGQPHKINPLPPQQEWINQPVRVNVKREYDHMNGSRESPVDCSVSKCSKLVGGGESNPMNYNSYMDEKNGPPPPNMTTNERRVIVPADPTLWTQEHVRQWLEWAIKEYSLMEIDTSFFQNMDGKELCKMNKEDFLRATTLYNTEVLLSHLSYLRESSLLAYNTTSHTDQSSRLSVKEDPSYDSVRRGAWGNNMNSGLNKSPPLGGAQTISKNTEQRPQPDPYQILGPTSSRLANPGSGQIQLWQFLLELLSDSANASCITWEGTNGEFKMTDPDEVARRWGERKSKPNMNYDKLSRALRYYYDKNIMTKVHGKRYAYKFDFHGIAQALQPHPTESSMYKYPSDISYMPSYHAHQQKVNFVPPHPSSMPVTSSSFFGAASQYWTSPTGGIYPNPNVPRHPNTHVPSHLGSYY
Conditions: protein: recombinant; tags: N-terminal GST; dsDNA, one strand shown. The gist of the method: (§1)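 Pools were built from human transcription factors expressed in yeast as GST fusions, captured on glutathione beads and DNA-barcoded, along with a tag-only sample. Incubation with 200 nmole of a 16-mer random double-stranded DNA library lasted 30 min at room temperature in Tris/NaCl/DTT/glycerol buffer, and was followed by washing, 0.1% formaldehyde crosslinking, proximity ligation, PCR amplification and Illumina NextSeq500 sequencing. Binding signal is the quotient of each hexamer's read frequency for a factor and its frequency for the tag-only sample.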

For assay [2], the target named is T2, ELK1 (Homo sapiens, UniProt P19419 1-428).
T2 sequence: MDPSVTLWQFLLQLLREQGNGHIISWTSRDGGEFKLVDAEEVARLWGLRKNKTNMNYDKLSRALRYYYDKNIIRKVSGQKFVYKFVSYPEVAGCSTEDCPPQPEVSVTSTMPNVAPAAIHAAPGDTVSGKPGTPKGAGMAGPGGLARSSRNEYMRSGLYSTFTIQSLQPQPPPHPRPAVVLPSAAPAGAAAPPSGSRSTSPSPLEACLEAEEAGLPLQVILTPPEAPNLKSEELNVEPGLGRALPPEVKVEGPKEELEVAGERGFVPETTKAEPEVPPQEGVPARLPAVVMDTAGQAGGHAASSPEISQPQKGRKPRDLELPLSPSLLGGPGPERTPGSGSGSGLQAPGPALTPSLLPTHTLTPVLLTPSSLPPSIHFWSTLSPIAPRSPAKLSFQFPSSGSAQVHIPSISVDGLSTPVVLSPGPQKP
Conditions: protein: recombinant; tags: N-terminal GST; dsDNA, one strand shown. In a few lines: as §1

Assay [3] concerns the target T3, GABPA (Homo sapiens, UniProt Q06546 1-454).
T3 sequence: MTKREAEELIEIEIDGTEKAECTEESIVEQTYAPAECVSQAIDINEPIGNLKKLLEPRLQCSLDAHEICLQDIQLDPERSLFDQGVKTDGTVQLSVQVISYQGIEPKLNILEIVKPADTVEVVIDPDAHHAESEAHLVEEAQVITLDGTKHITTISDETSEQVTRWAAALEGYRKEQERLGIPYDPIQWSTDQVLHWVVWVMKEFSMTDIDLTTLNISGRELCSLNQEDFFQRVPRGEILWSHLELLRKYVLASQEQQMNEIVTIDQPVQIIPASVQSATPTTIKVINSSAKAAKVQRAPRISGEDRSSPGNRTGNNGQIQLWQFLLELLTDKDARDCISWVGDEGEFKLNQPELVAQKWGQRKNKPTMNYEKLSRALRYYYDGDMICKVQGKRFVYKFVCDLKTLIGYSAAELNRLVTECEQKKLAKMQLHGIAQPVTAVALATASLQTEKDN
Conditions: protein: recombinant; tags: N-terminal GST; dsDNA, one strand shown. The gist of the method: as §1

For assay [4], the target named is T4, ERG (Homo sapiens, UniProt P11308 1-479).
T4 sequence: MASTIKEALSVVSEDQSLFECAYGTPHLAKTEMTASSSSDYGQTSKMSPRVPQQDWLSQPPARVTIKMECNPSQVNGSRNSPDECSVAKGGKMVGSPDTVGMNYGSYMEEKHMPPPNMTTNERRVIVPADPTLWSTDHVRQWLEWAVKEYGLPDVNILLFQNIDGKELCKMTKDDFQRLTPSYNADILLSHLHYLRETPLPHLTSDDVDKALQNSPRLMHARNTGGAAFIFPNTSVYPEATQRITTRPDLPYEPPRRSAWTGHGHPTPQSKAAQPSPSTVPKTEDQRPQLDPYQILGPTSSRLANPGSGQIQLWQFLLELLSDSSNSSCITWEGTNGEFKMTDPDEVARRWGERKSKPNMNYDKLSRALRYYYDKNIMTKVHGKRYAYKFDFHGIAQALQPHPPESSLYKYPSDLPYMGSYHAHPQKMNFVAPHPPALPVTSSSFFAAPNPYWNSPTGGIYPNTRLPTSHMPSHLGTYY
The settings on record: protein: recombinant; tags: N-terminal GST; dsDNA, one strand shown. In a few lines:
as §1

Assay [5] has as its target ELF1 (Homo sapiens, UniProt P32519 1-619). The settings on record: protein: recombinant; tags: N-terminal GST; dsDNA, one strand shown. The gist of the method: as §1
Assay [6] deals with T5, EHF (Homo sapiens, UniProt Q9NZC4 1-300).
T5 sequence: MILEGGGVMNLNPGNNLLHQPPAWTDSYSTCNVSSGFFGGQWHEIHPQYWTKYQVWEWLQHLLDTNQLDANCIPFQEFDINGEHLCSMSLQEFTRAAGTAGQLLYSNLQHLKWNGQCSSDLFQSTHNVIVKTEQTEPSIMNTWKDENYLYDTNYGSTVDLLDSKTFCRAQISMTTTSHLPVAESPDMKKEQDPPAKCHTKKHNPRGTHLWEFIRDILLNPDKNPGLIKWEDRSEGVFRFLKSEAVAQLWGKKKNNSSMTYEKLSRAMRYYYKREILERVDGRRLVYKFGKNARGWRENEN
The settings on record: protein: recombinant; tags: N-terminal GST; dsDNA, one strand shown. The gist of the method: as §1

The target in assay [7] is SPI1 (Homo sapiens, UniProt P17947 1-270). The settings on record: protein: recombinant; tags: N-terminal GST; dsDNA, one strand shown. The gist of the method:
as §1

Assay [8] concerns the target SPIB (Homo sapiens, UniProt Q01892 1-262). Conditions: protein: recombinant; tags: N-terminal GST; dsDNA, one strand shown. In a few lines:
as §1

The target of assay [9] is T6, ELK3 (Homo sapiens, UniProt P41970 1-407).
T6 sequence: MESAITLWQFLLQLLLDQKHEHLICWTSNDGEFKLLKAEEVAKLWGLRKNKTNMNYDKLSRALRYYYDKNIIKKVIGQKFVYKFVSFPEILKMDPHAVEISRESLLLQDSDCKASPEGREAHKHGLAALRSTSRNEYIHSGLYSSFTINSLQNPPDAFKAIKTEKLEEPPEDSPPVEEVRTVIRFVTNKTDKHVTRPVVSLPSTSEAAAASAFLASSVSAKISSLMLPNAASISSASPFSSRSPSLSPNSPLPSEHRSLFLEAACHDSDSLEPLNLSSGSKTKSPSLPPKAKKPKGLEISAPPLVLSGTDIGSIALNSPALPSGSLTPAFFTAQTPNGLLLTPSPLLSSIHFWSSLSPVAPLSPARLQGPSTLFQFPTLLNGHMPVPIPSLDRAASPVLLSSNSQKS
The settings on record: protein: recombinant; tags: N-terminal GST; dsDNA, one strand shown. In a few lines:
as §1

For assay [10], the target named is T7, FEV (Homo sapiens, UniProt Q99581 1-238).
T7 sequence: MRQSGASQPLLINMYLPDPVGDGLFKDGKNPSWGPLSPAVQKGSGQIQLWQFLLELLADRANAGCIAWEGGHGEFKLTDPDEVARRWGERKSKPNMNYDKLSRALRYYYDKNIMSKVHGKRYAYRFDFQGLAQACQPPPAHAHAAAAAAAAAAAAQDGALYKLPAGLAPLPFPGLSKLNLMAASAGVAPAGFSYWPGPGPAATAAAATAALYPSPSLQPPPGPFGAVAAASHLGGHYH
Conditions: protein: recombinant; tags: N-terminal GST; dsDNA, one strand shown. In a few lines:
as §1

Assay [11] deals with ETV5 (Homo sapiens, UniProt P41161 1-510). The settings on record: protein: recombinant; tags: N-terminal GST; dsDNA, one strand shown. In a few lines:
as §1

Assay [12] deals with HSF1 (Homo sapiens, UniProt Q00613 1-529). The settings on record: protein: recombinant; tags: N-terminal GST; chain copies: 3; dsDNA, one strand shown. The gist of the method:
as §1

The target in assay [13] is T8, SPIC (Homo sapiens, UniProt Q8N5J4 1-248).
T8 sequence: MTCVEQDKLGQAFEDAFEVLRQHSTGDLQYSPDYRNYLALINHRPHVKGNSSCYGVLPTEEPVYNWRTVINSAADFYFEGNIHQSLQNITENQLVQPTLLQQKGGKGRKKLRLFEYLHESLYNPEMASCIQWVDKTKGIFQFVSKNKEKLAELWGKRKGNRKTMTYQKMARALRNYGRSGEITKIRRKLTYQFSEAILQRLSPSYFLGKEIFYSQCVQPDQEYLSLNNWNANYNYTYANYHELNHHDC
Conditions: protein: recombinant; tags: N-terminal GST; dsDNA, one strand shown. The gist of the method:
as §1

Assay [14] has as its target ELF4 (Homo sapiens, UniProt Q99607 1-663). The settings on record: protein: recombinant; tags: N-terminal GST; dsDNA, one strand shown. In a few lines:
as §1

The target of assay [15] is T9, ELK4 (Homo sapiens, UniProt P28324-2 1-405).
T9 sequence: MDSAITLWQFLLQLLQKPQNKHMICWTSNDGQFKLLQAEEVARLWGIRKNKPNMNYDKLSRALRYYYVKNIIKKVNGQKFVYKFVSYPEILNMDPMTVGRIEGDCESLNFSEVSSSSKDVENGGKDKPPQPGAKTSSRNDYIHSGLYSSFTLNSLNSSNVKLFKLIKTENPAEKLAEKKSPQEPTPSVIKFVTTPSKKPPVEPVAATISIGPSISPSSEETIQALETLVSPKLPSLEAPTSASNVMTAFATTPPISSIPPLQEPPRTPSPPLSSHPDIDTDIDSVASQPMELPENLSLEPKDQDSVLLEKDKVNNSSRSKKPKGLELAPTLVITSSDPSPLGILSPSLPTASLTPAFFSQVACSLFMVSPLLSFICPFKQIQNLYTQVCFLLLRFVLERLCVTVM
Conditions: protein: recombinant; tags: N-terminal GST; dsDNA, one strand shown. The gist of the method:
as §1

Assay [16] addresses T10, ETV2 (Homo sapiens, UniProt O00321 1-342).
T10 sequence: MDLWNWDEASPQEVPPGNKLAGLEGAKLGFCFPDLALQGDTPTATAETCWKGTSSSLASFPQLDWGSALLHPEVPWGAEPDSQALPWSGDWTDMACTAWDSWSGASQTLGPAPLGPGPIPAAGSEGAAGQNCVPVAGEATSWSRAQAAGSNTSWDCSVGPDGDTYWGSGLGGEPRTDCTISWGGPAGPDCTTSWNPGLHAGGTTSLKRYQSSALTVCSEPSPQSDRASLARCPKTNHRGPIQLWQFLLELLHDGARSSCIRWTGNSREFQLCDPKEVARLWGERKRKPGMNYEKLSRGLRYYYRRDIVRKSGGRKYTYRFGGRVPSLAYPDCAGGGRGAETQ
The settings on record: protein: recombinant; tags: N-terminal GST; dsDNA, one strand shown. In a few lines:
as §1

For assay [17], the target named is T11, ELF3 (Homo sapiens, UniProt P78545 1-371).
T11 sequence: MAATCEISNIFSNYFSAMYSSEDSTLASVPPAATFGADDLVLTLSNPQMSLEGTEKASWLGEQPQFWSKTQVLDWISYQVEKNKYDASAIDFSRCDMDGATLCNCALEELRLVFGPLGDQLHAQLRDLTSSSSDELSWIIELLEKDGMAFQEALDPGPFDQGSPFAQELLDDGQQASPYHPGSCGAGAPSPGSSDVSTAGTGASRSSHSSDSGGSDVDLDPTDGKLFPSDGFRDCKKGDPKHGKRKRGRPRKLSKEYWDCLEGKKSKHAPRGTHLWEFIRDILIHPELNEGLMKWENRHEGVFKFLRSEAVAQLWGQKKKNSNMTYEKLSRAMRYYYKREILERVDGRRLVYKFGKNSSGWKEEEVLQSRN
Conditions: protein: recombinant; tags: N-terminal GST; dsDNA, one strand shown. The gist of the method: as §1

The target of assay [18] is CRX (Homo sapiens, UniProt O43186 1-299). The settings on record: protein: recombinant; tags: N-terminal GST; dsDNA, one strand shown. In a few lines: as §1
CRX, sequence (O43186 whole entry): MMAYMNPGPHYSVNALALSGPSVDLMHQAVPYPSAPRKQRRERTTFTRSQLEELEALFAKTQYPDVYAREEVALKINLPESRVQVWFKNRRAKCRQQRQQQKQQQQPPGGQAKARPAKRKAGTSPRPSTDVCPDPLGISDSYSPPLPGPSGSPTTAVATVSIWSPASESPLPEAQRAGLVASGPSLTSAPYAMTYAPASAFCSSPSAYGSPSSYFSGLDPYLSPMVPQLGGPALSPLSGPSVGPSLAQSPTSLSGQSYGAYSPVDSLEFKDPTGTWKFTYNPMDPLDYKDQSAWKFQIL
Assay [19] has as its target ETV1 (Homo sapiens, UniProt P50549 1-477). Conditions: protein: recombinant; tags: N-terminal GST; dsDNA, one strand shown. In a few lines:
as §1

ETV1, sequence (P50549 whole entry): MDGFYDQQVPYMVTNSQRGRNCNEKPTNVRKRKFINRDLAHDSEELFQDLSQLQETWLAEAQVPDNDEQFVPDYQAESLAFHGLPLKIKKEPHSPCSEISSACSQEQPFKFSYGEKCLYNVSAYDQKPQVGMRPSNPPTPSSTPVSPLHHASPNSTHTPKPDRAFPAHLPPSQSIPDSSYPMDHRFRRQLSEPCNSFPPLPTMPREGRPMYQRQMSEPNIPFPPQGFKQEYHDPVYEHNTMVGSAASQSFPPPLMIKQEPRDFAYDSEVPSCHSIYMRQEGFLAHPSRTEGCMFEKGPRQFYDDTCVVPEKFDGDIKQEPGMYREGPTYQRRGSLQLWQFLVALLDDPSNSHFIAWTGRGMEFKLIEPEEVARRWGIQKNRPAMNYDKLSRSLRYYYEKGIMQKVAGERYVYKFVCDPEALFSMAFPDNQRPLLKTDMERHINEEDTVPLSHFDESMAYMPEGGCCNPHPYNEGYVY
ELF4, sequence (Q99607 whole entry): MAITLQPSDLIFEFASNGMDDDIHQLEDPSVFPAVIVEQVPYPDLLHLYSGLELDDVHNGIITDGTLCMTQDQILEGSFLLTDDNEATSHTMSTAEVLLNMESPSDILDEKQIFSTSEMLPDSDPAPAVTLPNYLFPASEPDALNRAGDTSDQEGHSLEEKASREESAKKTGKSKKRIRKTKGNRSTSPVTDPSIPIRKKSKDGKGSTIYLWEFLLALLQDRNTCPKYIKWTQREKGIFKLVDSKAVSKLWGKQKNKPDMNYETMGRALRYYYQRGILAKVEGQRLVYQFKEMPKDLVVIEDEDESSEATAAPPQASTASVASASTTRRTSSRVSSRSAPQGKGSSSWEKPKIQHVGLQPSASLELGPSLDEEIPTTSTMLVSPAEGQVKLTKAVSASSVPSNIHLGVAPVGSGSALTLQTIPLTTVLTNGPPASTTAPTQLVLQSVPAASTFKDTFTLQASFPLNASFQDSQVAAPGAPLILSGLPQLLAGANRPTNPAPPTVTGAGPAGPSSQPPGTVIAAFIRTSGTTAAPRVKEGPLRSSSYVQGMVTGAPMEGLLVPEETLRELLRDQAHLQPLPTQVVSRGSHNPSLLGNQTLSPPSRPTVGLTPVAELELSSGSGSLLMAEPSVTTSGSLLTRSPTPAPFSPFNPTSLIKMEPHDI
ETV5, sequence (P41161 whole entry): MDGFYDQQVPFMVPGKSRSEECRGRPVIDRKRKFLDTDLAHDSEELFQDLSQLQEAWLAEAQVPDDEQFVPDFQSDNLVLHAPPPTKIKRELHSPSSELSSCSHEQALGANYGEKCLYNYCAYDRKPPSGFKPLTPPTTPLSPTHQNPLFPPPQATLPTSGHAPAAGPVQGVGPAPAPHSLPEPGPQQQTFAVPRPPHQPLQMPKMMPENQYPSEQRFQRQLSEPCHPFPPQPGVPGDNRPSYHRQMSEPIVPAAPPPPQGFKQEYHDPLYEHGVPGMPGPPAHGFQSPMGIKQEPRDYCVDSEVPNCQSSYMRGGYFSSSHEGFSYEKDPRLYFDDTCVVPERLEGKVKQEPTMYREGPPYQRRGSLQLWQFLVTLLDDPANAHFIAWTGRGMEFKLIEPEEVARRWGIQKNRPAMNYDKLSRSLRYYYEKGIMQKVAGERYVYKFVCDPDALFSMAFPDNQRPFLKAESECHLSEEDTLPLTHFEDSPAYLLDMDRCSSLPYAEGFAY
ELF1, sequence (P32519 whole entry): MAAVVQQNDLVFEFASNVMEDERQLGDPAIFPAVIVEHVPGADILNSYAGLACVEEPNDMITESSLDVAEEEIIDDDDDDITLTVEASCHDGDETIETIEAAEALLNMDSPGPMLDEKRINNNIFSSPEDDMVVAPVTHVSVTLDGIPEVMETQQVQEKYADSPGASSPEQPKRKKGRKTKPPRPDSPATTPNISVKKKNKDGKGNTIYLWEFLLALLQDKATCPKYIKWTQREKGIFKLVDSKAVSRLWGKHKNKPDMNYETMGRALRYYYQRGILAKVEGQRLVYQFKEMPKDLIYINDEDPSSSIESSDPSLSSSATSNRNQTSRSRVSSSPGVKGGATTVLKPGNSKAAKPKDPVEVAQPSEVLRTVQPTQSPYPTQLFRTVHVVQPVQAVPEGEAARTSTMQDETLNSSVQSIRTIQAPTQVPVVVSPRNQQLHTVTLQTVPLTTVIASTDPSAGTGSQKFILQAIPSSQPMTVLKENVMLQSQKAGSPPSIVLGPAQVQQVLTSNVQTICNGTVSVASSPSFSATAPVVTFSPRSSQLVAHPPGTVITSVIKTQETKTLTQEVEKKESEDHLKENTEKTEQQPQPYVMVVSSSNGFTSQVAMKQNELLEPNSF
HSF1, sequence (Q00613 whole entry): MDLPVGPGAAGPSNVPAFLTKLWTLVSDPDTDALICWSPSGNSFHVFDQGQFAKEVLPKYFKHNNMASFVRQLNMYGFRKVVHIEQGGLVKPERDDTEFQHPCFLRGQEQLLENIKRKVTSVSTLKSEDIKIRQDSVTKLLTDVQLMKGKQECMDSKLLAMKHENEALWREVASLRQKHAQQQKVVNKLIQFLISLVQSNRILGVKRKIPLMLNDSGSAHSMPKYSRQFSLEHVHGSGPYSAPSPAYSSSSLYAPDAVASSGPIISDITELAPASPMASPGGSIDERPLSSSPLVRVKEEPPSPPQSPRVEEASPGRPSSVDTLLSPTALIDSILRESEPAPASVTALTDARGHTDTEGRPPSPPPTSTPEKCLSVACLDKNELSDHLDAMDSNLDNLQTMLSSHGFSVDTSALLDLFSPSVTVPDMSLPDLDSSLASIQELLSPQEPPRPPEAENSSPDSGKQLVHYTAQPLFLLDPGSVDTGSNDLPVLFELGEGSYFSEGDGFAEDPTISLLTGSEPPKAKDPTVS
SPIB, sequence (Q01892 whole entry): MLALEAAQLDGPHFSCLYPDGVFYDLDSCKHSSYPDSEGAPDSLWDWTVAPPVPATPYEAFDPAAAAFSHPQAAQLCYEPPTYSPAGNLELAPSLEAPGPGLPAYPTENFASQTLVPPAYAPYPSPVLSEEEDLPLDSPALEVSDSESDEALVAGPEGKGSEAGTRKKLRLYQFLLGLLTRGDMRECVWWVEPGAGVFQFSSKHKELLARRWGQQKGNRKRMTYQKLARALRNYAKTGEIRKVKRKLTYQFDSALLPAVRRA

For AAAAAC, the binding signal was 1.31 fold enrichment (6-mer frequency, TF over GST control) in assay [1]; 1.12 fold enrichment (6-mer frequency, TF over GST control) in [2]; 1.26 fold enrichment (6-mer frequency, TF over GST control) in assay [3]; 1.26 fold enrichment (6-mer frequency, TF over GST control) in assay [4]; 1.23 fold enrichment (6-mer frequency, TF over GST control) in assay [5]; 1.28 fold enrichment (6-mer frequency, TF over GST control) in assay [6]. Also, the binding signal is 1.46 fold enrichment (6-mer frequency, TF over GST control) in [7]; 1.24 fold enrichment (6-mer frequency, TF over GST control) in assay [8]; 1.31 fold enrichment (6-mer frequency, TF over GST control) in assay [9]; 1.28 fold enrichment (6-mer frequency, TF over GST control) in assay [10]; 1.26 fold enrichment (6-mer frequency, TF over GST control) in assay [11]; 1.19 fold enrichment (6-mer frequency, TF over GST control) in assay [12]. Further, the binding signal was 1.27 fold enrichment (6-mer frequency, TF over GST control) in assay [13]; 1.31 fold enrichment (6-mer frequency, TF over GST control) in [14]; 1.14 fold enrichment (6-mer frequency, TF over GST control) in [15]; 1.32 fold enrichment (6-mer frequency, TF over GST control) in assay [16]; 1.3 fold enrichment (6-mer frequency, TF over GST control) in assay [17]; 1.16 fold enrichment (6-mer frequency, TF over GST control) in [18]. Moreover, the binding signal in assay [19] is 1.27 fold enrichment (6-mer frequency, TF over GST control).
